The values below come from the supplement of paper PMC13172266.

Where a name gives a salt, the structure may show the parent alone.

In the assay the test system is U2932 TK216-resistant clone 2. The assay can be described thus: cell proliferation relative to vehicle (% of vehicle); higher = less growth inhibition. To be noted: 500 nM; 72 h. The method in brief: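 Each of 348 targeted inhibitors was tested at 500 nM or 50 nM for 72 h on U2932 cells, both parental and two clones resistant to an ETS-targeting agent. Readout was by MTT with absorbance read on a Cytation 3. Proliferation appears as percent of proliferating cells relative to vehicle (DMSO).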
For `O=C(NCc1ccncc1)C12CC3CC(C1)CC(c1ccc(Cl)cc1)(C3)C2`, the cell proliferation was 91.5.

`Cc1csc(-c2nnc(Nc3ccc(Oc4ncccc4-c4ccnc(N)n4)cc3)c3ccccc23)c1` gave a cell proliferation of 99.7.

`CCS(=O)(=O)N1CC(CC#N)(n2cc(-c3ncnc4[nH]ccc34)cn2)C1`: the cell proliferation is 118.

On to `COc1ccc(-c2ccc3c(N4CCOC[C@@H]4C)nc(N4CCOC[C@@H]4C)nc3n2)cc1CO`, for which the cell proliferation worked out at 34.8.

The molecule `CCOc1ccc(Cc2cc([C@@H]3O[C@H](CO)[C@@H](O)[C@H](O)[C@H]3O)ccc2Cl)cc1` [Dapagliflozin] displayed a cell proliferation of 103.

For `CC(=O)O[C@@]12CO[C@@H]1C[C@H](O)[C@@]1(C)C(=O)[C@H](O)C3=C(C)[C@@H](OC(=O)[C@H](O)[C@@H](NC(=O)OC(C)(C)C)c4ccccc4)C[C@@](O)([C@@H](OC(=O)c4ccccc4)[C@H]21)C3(C)C` [Docetaxel], the cell proliferation came to 11.6.

`O=C(Nc1cccc(Nc2ncc(Br)c(NCCc3cnc[nH]3)n2)c1)N1CCCC1`: the cell proliferation stood at 87.

Take `Nc1ccccc1NC(=O)c1ccc(CNC(=O)OCc2cccnc2)cc1` [Entinostat (MS-275)]: the cell proliferation was found to be 74.8.

Regarding `CC1(C)CCC(CN2CCN(c3ccc(C(=O)NS(=O)(=O)c4ccc(NCC5CCOCC5)c([N+](=O)[O-])c4)c(Oc4cnc5[nH]ccc5c4)c3)CC2)=C(c2ccc(Cl)cc2)C1`, the cell proliferation turned out to be 29.9.

`O=C(O)C(Cc1c[nH]c2ccccc12)N1C(=O)c2ccccc2C1=O` (centres undefined) returned a cell proliferation of 102.

For the molecule `Cc1cnc(-c2ccccc2C(C)C)nc1NCc1ccc(-n2ccnn2)cc1`, the cell proliferation came out at 97.8.

In turn, `CCc1ccc(/C=C2/SC(=S)NC2=O)cc1` registered a cell proliferation of 103.

As for `O=C(Cc1ccc(-c2ccc(OCCN3CCOCC3)cc2)cn1)NCc1ccccc1`, the cell proliferation amounted to 8.36.

`C/C(=C\C(=O)Nc1ccccc1C(=O)O)c1ccc2ccccc2c1` gave a cell proliferation of 98.2.

As for `CN1CCC(CNc2ccc3ncc(-c4cccc(OC(F)(F)F)c4)n3n2)CC1` [SGI-1776 free base], the cell proliferation amounted to 86.7.

The molecule `Cc1cn([C@H]2O[C@@H](CO)[C@H](O)[C@H]2F)c(=O)[nH]c1=O` [Clevudine] showed a cell proliferation of 103.

The molecule `CNC(=O)c1cccc(-c2ccc3c(N4CCOC[C@@H]4C)nc(N4CCOC[C@@H]4C)nc3n2)c1` gave a cell proliferation of 52.9.

The molecule `CCCCCCCCc1ccc(CCC(N)(CO)CO)cc1` [Fingolimod (FTY720) HCl] came in with a cell proliferation of 102.

Regarding `COC1=CC(c2cc3ccccc3[nH]2)=N/C1=C\c1[nH]c(C)cc1C` [Obatoclax Mesylate (GX15-070)], the cell proliferation is 1.6.

`O=c1[nH]nc(Sc2ncc([N+](=O)[O-])s2)n1-c1ccc2c(c1)OCCO2`: the cell proliferation is 94.6.

As to `CN(NC(=O)CC(=O)NN(C)C(=S)c1ccccc1)C(=S)c1ccccc1` [Elesclomol (STA-4783)], the cell proliferation is -0.212.

In turn, `C[C@@H]1CN(CC(=O)Nc2ccc3c(c2)Cc2cccc(-c4cc(=O)cc(N5CCOCC5)o4)c2S3)C[C@H](C)O1` registered a cell proliferation of 101.

As to `Nc1nc(F)nc2c1ncn2[C@@H]1O[C@H](COP(=O)(O)O)[C@@H](O)[C@@H]1O` [Fludarabine Phosphate], the cell proliferation came out at 110.

As to `CC/C(=C(\c1ccccc1)c1ccc(OCCN(C)C)cc1)c1ccccc1` [Tamoxifen Citrate], the cell proliferation came to 89.7.

Take `O=C(O)CC[C@H]1CC[C@@](c2cc(F)ccc2F)(S(=O)(=O)c2ccc(Cl)cc2)CC1`: the cell proliferation came to 109.

Molecule `CCn1c2ccccc2c2cc(Nc3ccnc(NCCCN4CCOCC4)n3)ccc21` yielded a cell proliferation of 91.

In turn, `O=C(/C=C\n1cnc(-c2cc(C(F)(F)F)cc(C(F)(F)F)c2)n1)NNc1cnccn1` gave a cell proliferation of 36.3.

For `CCN(CC)CCNC(=O)c1c(C)[nH]c(/C=C2\C(=O)Nc3ccc(F)cc32)c1C` [Sunitinib Malate], the cell proliferation stood at 94.6.

The molecule `N#Cc1c(Oc2ccc(F)c(NC(=O)Cc3cccc(C(F)(F)F)c3)c2)ccc2nc(NC(=O)C3CC3)sc12` had a cell proliferation of 92.8.

Turning to `Cc1nc(C(=O)NCC(=O)O)c(O)c2ccc(Oc3ccccc3)cc12`, the cell proliferation was determined as 98.6.

In turn, `C[C@H]1c2cccc(O)c2C(=O)C2=C(O)[C@]3(O)C(=O)C(C(N)=O)=C(O)[C@@H](N(C)C)[C@@H]3[C@@H](O)[C@@H]21` [Doxycycline Hyclate] showed a cell proliferation of 105.

Molecule `CS(=O)(=O)c1ccc(C(=O)Nc2ccc(Cl)c(-c3ccccn3)c2)c(Cl)c1` [Vismodegib (GDC-0449)] came in with a cell proliferation of 108.

For `NC(=O)c1ncn([C@@H]2O[C@H](CO)[C@@H](O)[C@H]2O)c1N` [Acadesine], the cell proliferation came to 94.5.

In turn, `O=C(O)CCNc1cc(N2CCc3ccccc3CC2)nc(-c2ccccn2)n1` had a cell proliferation of 100.
